Measurements: article PMC8384837, “Expanding the binding specificity for RNA recognition by a PUF domain”

What was measured:
Experiment in all cases: yeast three-hybrid, YBZ-1, SC-Leu-His + 0.5 mM 3-AT, 4 days
Conditions in all cases: tags: N-Gal4 AD-HA kept; label: inside an RPR1-promoter hybrid RNA with tandem MS2 sites; ssRNA
PUM1 PUF domain R3-MRS = PUM1 PUF domain R3-MRS (Homo sapiens, UniProt Q14671 828-1176, C935M;Q939S)
Outline: (§1)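 Pumilio-1 PUF domain libraries, randomized at the three base-contacting residues of each repeat, were co-expressed with matching RNA elements from a centromeric plasmid in strain YBZ-1, which carries a LexA–MS2 coat fusion and a HIS3 reporter. Transformants grew for four days on SC-Leu (input) or on SC-Leu-His + 0.5 mM 3-AT (selection), and the repeat regions were PCR-amplified and Illumina-sequenced. The interaction score is the log change in variant frequency from input to selection. That logarithm is base 2, with a pseudocount of 1 where a variant was absent.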

PUM1 PUF domain R3-RPG = PUM1 PUF domain R3-RPG (Homo sapiens, UniProt Q14671 828-1176, C935R;R936P;Q939G)
Outline: as §1

PUM1 PUF domain R7-RQL = PUM1 PUF domain R7-RQL (Homo sapiens, UniProt Q14671 828-1176, S1079R;N1080Q;E1083L)
Outline: as §1

PUM1 PUF domain R4-PWN = PUM1 PUF domain R4-PWN (Homo sapiens, UniProt Q14671 828-1176, N971P;H972W;Q975N)
Outline: as §1

PUM1 PUF domain R4-DFT = PUM1 PUF domain R4-DFT (Homo sapiens, UniProt Q14671 828-1176, N971D;H972F;Q975T)
Outline: as §1

PUM1 PUF domain R6-VWA = target: T1, PUM1 PUF domain R6-VWA (Homo sapiens, UniProt Q14671 828-1176, N1043V;Y1044W;Q1047A)
T1 sequence: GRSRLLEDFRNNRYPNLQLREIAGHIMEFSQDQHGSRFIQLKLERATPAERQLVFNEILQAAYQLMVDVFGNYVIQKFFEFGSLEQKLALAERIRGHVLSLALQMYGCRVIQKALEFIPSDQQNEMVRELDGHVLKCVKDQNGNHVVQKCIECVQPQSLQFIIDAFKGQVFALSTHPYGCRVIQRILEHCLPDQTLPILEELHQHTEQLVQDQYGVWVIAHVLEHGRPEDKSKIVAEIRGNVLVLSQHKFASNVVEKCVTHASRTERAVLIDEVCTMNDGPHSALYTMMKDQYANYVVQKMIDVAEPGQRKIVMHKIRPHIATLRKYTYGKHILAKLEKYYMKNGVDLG
Outline: as §1

PUM1 PUF domain R1-YWR = PUM1 PUF domain R1-YWR (Homo sapiens, UniProt Q14671 828-1176, S863Y;R864W;Q867R)
Outline: as §1

PUM1 PUF domain R4-GNR = PUM1 PUF domain R4-GNR (Homo sapiens, UniProt Q14671 828-1176, N971G;H972N;Q975R)
Outline: as §1

GGCUAGAACUAGUGGAUCCCCCGGCGCCCGGCGGCUCGAGCCCGGGUAAGUGUAAGUAGUCUGCAUGCCGCCGGGCGCCAUGCCUGCAGGUCGACUCUAGAAAACAUG
binding signal (PUM1 PUF domain R3-MRS): 4.95 log2 enrichment (interaction score)

GGCUAGAACUAGUGGAUCCCCCGGCGCCCGGCGGCUCGAGCCCGGGUAAGUGUAAUUAGUCUGCAUGCCGCCGGGCGCCAUGCCUGCAGGUCGACUCUAGAAAACAUG
binding signal (PUM1 PUF domain R3-MRS): 2.96 log2 enrichment (interaction score) | binding signal (PUM1 PUF domain R3-RPG): 4.38 log2 enrichment (interaction score)

GGCUAGAACUAGUGGAUCCCCCGGCGCCCGGCGGCUCGAGCCCGGGUAAGUUUAAAUAGUCUGCAUGCCGCCGGGCGCCAUGCCUGCAGGUCGACUCUAGAAAACAUG
binding signal (PUM1 PUF domain R7-RQL): 3.63 log2 enrichment (interaction score)

GGCUAGAACUAGUGGAUCCCCCGGCGCCCGGCGGCUCGAGCCCGGGUAAGUGUAAAUAGUCUGCAUGCCGCCGGGCGCCAUGCCUGCAGGUCGACUCUAGAAAACAUG
binding signal (PUM1 PUF domain R4-PWN): 2.08 log2 enrichment (interaction score) | binding signal (PUM1 PUF domain R4-DFT): 3.18 log2 enrichment (interaction score) | binding signal (PUM1 PUF domain R6-VWA): 4.02 log2 enrichment (interaction score)

GGCUAGAACUAGUGGAUCCCCCGGCGCCCGGCGGCUCGAGCCCGGGUAAGUGUAAAUCGUCUGCAUGCCGCCGGGCGCCAUGCCUGCAGGUCGACUCUAGAAAACAUG
binding signal (PUM1 PUF domain R1-YWR): 4.68 log2 enrichment (interaction score)

GGCUAGAACUAGUGGAUCCCCCGGCGCCCGGCGGCUCGAGCCCGGGUAAGUGUAAAUUGUCUGCAUGCCGCCGGGCGCCAUGCCUGCAGGUCGACUCUAGAAAACAUG
binding signal (PUM1 PUF domain R1-YWR): 4.46 log2 enrichment (interaction score)

GGCUAGAACUAGUGGAUCCCCCGGCGCCCGGCGGCUCGAGCCCGGGUAAGUGUACAUAGUCUGCAUGCCGCCGGGCGCCAUGCCUGCAGGUCGACUCUAGAAAACAUG
binding signal (PUM1 PUF domain R4-GNR): 1.04 log2 enrichment (interaction score)

GGCUAGAACUAGUGGAUCCCCCGGCGCCCGGCGGCUCGAGCCCGGGUAAGUGUAUAUAGUCUGCAUGCCGCCGGGCGCCAUGCCUGCAGGUCGACUCUAGAAAACAUG
binding signal (PUM1 PUF domain R4-GNR): 3.44 log2 enrichment (interaction score)

GGCUAGAACUAGUGGAUCCCCCGGCGCCCGGCGGCUCGAGCCCGGGUAAGUGAAAAUAGUCUGCAUGCCGCCGGGCGCCAUGCCUGCAGGUCGACUCUAGAAAACAUG
binding signal (PUM1 PUF domain R6-VWA): 6 log2 enrichment (interaction score)
